The values below come from PubChem BioAssay (NCATS).

Records with an inconclusive call do not appear. Unmarked numbers belong to inactive results. Active and inactive are the calls of the source. Calls follow the shape of the dose curve; as a rule, active = well fitted cell-killing curve with a large enough effect; inconclusive = small, poorly fitted or top-dose-only effect, or effect the other way; inactive = no such curve, though single readings can be large or run the other way.
Potency is read from the fitted curve at half-maximal effect.

This assay in a line: Viability qHTS for spleen associated tyrosine kinase inhibitor (SYKi) drug resistant MV4-11 cells (AID 1963824). Also: nearly all actives have a fitted effect of over 35% in size. The conditions noted are these: SYKi-resistant MV4-11 viability, CellTiter-Glo, 72 h; series mostly up to 45 µM; viability, % of control: at the top concentration. The essentials: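 CellTiter-Glo luminescence, read 10 min after reagent addition, reports viability after a 72 hr compound exposure. Cells are an MV4-11 line made resistant to SYK inhibition, seeded at 500 per well onto compound-containing plates.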
`CC1=CC(=O)C2C(C)(C)CCC[C@]2(C)[C@H]1CC[C@H](C)CC(=O)O` (stereo partly drawn): the “viability, % of control” value was 74.9%. Take `CC1=C2C[C@H]3OC(=O)[C@H](O)[C@@]4(O)[C@@H](C)[C@@H](O)[C@H](O)C([C@@]2(C)[C@H](O)[C@@H](O)C1)[C@@]34C` (stereo partly drawn): the Potency was 14.3 µM (active). Regarding `CC1(C)CC[C@@]2(C(=O)O[C@@H]3O[C@H](CO)[C@@H](O)[C@H](O)[C@H]3O)C(C1)C1=CCC3[C@@]4(C)CC[C@@H](O[C@@H]5O[C@H](C(=O)O)[C@@H](O[C@@H]6OC[C@@H](O)[C@H](O)[C@H]6O)[C@H](O[C@@H]6OC[C@](O)(CO)[C@H]6O)[C@H]5O)C(C)(C)C4CC[C@@]3(C)[C@]1(C)C[C@H]2O` (stereo partly drawn), the viability, % of control was 12% [at 9.25 µM]. As to `O=C1Cc2c([nH]c3ccc([N+](=O)[O-])cc23)-c2ccccc2N1`, the Potency was 0.502 µM (active). For `CC[C@H]1OC(=O)[C@](C)(F)C(=O)[C@H](C)[C@@H](O[C@@H]2O[C@H](C)C[C@H](N(C)C)[C@H]2O)[C@](C)(OC)C[C@@H](C)C(=O)[C@@H](C)[C@H]2N(CCCCn3cc(-c4cccc(N)c4)nn3)C(=O)O[C@]12C`, the Potency was 10.3 µM (active). The same measure, in the same setting: with `C=C1CC[C@@H](O)[C@]2(C)CC[C@H]3C(=C)C(=O)O[C@@H]3[C@@H]12` the figure was 11.6 µM (active).

`C/C(=C\CO[C@@H]1O[C@H](CO[C@H]2OC[C@](O)(CO)[C@H]2O)[C@@H](O)[C@H](O)[C@H]1O)C(C)(C)O`: the “viability, % of control” value is 80.6% [at 17.3 µM]. With `CC1CCC2(NC1)OC1C(O)C3C4CCC5CC(O[C@@H]6O[C@H](CO)[C@@H](O)[C@H](O)[C@H]6O[C@@H]6O[C@@H](C)[C@H](O)[C@@H](O)[C@H]6O)CCC5(C)C4CCC3(C)C1C2C` (stereo partly drawn), the “viability, % of control” value was 90.8% [at 17.3 µM].
